According to PubChem BioAssay (Tox21):
Inconclusive results are not listed. Calls of active or inactive are those of the source. Unless noted, calls come from the whole dose curve.

Tests used:
[1] = Nuclear factor erythroid 2-related factor 2/antioxidant responsive element (Nrf2/ARE) small molecule agonists: qHTS cell viability counter screen in human keratinocytes (AID 1919968; active = well fitted curve in the direction sought with a large enough effect in the repeat runs; an effect the other way counts as inactive or inconclusive; note: nearly all actives have a fitted effect of over 55% in size)
Summary of the method: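 KeratinoSens HaCaT cells, 1,500/well, preincubated 5 h, then exposed to compounds in DMSO for 23 h at 37 C/5% CO2. Viability read as CellTiter-Fluor fluorescence after 1 h, in the same wells as the ARE-luciferase read.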

[2] = Nuclear factor erythroid 2-related factor 2/antioxidant responsive element (Nrf2/ARE) small molecule agonists: luciferase reporter gene qHTS assay in human keratinocytes (AID 1919969); note: nearly all actives have a fitted effect of over 35% in size
[3] = target: Gonadotropin-releasing hormone receptor (Homo sapiens) (UniProt P30968); assay: Human gonadotropin-releasing hormone receptor (GnRHR) small molecule agonists, calcium flux assay in GnRHR-HEK293 cells (AID 1920063); note: nearly all actives have a fitted effect of over 35% in size
Summary of the method: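 HEK293 cells stably expressing human GnRHR were dye-loaded for 1 h at 37 C. Compound was added in agonist mode and fluorescence (Ex/Em 480/540) recorded kinetically for 3 min. Fifteen concentrations, triplicates.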

[4] = target: KiSS-1 receptor (Homo sapiens) (UniProt Q969F8); assay: Human kisspeptin (KISS1R) small molecule agonists, calcium flux assay in KISS1R-HEK293 cells (AID 1920064; active = well fitted curve in the direction sought with a large enough effect in the repeat runs; an effect the other way counts as inactive or inconclusive)
Summary of the method: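 HEK293 cells stably expressing human KISS1R were loaded with calcium dye for 1 h at 37 C, then given compound; fluorescence (Ex/Em 480/540) was read kinetically for 3 min. Fifteen concentrations, triplicate.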

[5] = G protein-coupled receptor (GPCR) small molecule agonists, calcium flux assay: HEK293 wild type cell line counter screen (AID 1920065)
Summary of the method: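 Wild-type HEK293 cells plated 18 h, loaded with calcium dye 1 h at 37 C, then compounds added in agonist mode (ATP as positive control). Kinetic fluorescence Ex/Em 480/540 recorded 3 min at 1 sec intervals; 15 concentrations, triplicate.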

[6] = p53 small molecule agonists, cell-based qHTS assay with human liver microsomes (AID 1963577);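 note: p53 response element beta-lactamase reporter cells with liver microsomes plus NADPH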
Summary of the method: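 16 h, 37 C exposure of p53RE-bla cells to compounds with human liver microsomes and NADPH (0.5 mg/mL final each); detection via LiveBLAzer mixture, 2 h dark at room temperature.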

[7] = p53 small molecule agonists, cell-based qHTS assay with rat liver microsomes (AID 1963578)
Summary of the method: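 With rat liver microsomes and NADPH present (0.5 mg/mL final each), p53RE-bla cells are treated with compound for 16 h at 37 C. LiveBLAzer detection mixture is then applied for 2 h at room temperature in the dark.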

[8] = p53 small molecule agonists, cell-based qHTS assay with human liver microsomes: qHTS cell viability counter screen (AID 1963579); note: nearly all actives have a fitted effect of over 45% in size
Summary of the method: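 In this multiplexed counter screen, the reporter plates were subsequently treated with CellTiter-Glo so that cell viability, reflected by luminescence, could be recorded for p53RE-bla cells dosed 16 h with compounds under microsomal activation (HLM and NADPH).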

[9] = p53 small molecule agonists, cell-based qHTS assay with rat liver microsomes: qHTS cell viability counter screen (AID 1963580); note: nearly all actives have a fitted effect of over 45% in size
Summary of the method: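 p53RE-bla HCT-116 cells were exposed 16 h at 37 C to compounds with rat liver microsomes (0.5 mg/mL) and NADPH (0.5 mg/mL). Viability was measured in the same wells as ATP content by CellTiter-Glo luminescence.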

[10] = p53 small molecule agonists, cell-based qHTS assay: qHTS cell viability counter screen (AID 1963581); note: nearly all actives have a fitted effect of over 45% in size
Summary of the method: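 p53RE-bla HCT-116 cells, compounds added 5 h after plating and incubated 16 h at 37 C. Cytotoxicity measured in the same wells as intracellular ATP by CellTiter-Glo luminescence after 30 min at room temperature.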

[11] = p53 small molecule agonists, cell-based qHTS assay (AID 1963582; active = well fitted activation curve with a large enough effect in the signal ratio in the repeat runs, not every such curve was filed as active; the % refers to the signal ratio)
Summary of the method: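 p53RE-bla reporter cells, compounds added in DMSO after 5 h plating, incubated 16 h at 37 C. Beta-lactamase read via 2 h room-temperature LiveBLAzer B/G FRET substrate, fluorescence intensity.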

[12] = target: 5-hydroxytryptamine receptor 2A (Homo sapiens) (UniProt P28223); assay: 5-hydroxytryptamine receptor 2A (HTR2A) small molecule agonists, cell-based qHTS assay (AID 1963587); note: nearly all actives have a fitted effect of over 30% in size; note: potency is the fitted concentration of half-maximal effect
Summary of the method: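 CHO cells stably expressing human HTR2A, plated 18 h, loaded with calcium dye 1 h at 37 C. Agonist mode: compounds added and intracellular calcium fluorescence recorded kinetically for 2 min at 1 sec intervals.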

[13] = target: Muscarinic acetylcholine receptor M1 (Homo sapiens) (UniProt P11229); assay: Cholinergic receptor muscarinic 1 (CHRM1) small molecule antagonists, cell-based qHTS assay (AID 1963588); note: nearly all actives have a fitted effect of over 40% in size; note: potency is the fitted concentration of half-maximal effect
Summary of the method: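 CHRM1-CHO calcium-flux assay, antagonist mode. Cells were seeded 18 h, dye-loaded 1 h at 37 C and given compound for 5 min at RT, then acetylcholine was added at 50nM. FDSS fluorescence was read 3 min; 15 concentrations, three runs.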

[14] = target: Muscarinic acetylcholine receptor M1 (Homo sapiens) (UniProt P11229); assay: Cholinergic receptor muscarinic 1 (CHRM1) small molecule agonists, cell-based qHTS assay (AID 1963589); note: nearly all actives have a fitted effect of over 35% in size
Summary of the method: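 CHO cells stably expressing human CHRM1 were loaded with calcium dye for 1 h at 37 C, then compound was added in agonist mode. Intracellular calcium fluorescence was followed kinetically at 1 s intervals. Fifteen concentrations were tested in three independent runs.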

[15] = cAMP Responsive Elements (CRE) small molecule agonists, cell-based qHTS assay (AID 1963590)
Summary of the method: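 CRE-bla HEK 293T cells, 2,000/well in DMEM with 10% dialyzed FBS and 25 mM HEPES, pre-incubated 18 h at 37 C, then exposed to compound 3 h at 37 C. Beta-lactamase reporter read with LiveBLAzer B/G FRET substrate after 2 h at room temperature.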

[16] = cAMP Responsive Elements (CRE) small molecule antagonists, cell-based qHTS assay (AID 1963591; active = well fitted inhibition curve with a large enough effect in the signal ratio in the repeat runs, not every such curve was filed as active; the % refers to the signal ratio)
Summary of the method: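 CRE-bla HEK293T cells plated 18 h, then given compound plus NKH477 at 0.25 uM final for 3 h at 37C. Beta-lactamase reporter read with LiveBLAzer B/G FRET substrate after 2 h at room temperature.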

[17] = target: Beta-2 adrenergic receptor (Homo sapiens) (UniProt P07550); assay: Adrenergic beta2 receptor (ADRB2) small molecule antagonists, cell-based qHTS assay (AID 1963592); note: series mostly up to about 92 µM; nearly all actives have a fitted effect of over 50% in size
Summary of the method: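 Cells (CHO, stable ADRB2 overexpression) incubated 18-20hr at 37C; compounds added from DMSO; agonist mix (1nM isoproterenol, 100uM IBMX, 25uM Ro-20-1724) added; 0.5hr RT; d2-cAMP and anti-cAMP-cryptate added; 1hr RT; 665/615 nm read.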

[18] = target: D(2) dopamine receptor (Homo sapiens) (UniProt P14416); assay: Dopamine D2 receptor (DRD2) small molecule antagonists, cell-based qHTS assay (AID 1963595; active = well fitted inhibition curve with a large enough effect in the signal ratio in the repeat runs, with a control signal flat; the % refers to the signal ratio)
Summary of the method: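 DRD2-HEK293; 0.1 mM Ro20-1724; cpd 10 min RT; NKH477 200 nM + quinpirole 12 nM, 30 min RT; HTRF cAMP (cAMP-d2/anti-cAMP cryptate), 665/620 nm ratio after 1 h.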

[19] = target: D(2) dopamine receptor (Homo sapiens) (UniProt P14416); assay: Dopamine D2 receptor (DRD2) small molecule agonists, cell-based qHTS assay (AID 1963594); note: nearly all actives have a fitted effect of over 35% in size
Summary of the method: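 HEK293 cells stably expressing human DRD2, pre-treated with PDE inhibitor Ro20-1724 (0.1 mM final) and compound 10 min at room temperature, then stimulated with NKH477 (200nM […]) for 30 min. cAMP read by HTRF (665/620 nm).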

[20] = target: Beta-2 adrenergic receptor (Homo sapiens) (UniProt P07550); assay: Adrenergic beta2 receptor (ADRB2) small molecule agonists, cell-based qHTS assay (AID 1963593);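 note: CHO cells stably overexpressing human ADRB2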
Summary of the method: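 CHO cells stably over-expressing ADRB2 were plated overnight at 37C, then dosed with compounds plus a stimulation mix containing 100uM IBMX and 25uM Ro-20-1724 for 0.5hr at room temperature. cAMP was measured by HTRF competition, 1hr.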
% is set by controls: 0 for no effect and ±100 for the full control effect.

Sequence of D(2) dopamine receptor (Homo sapiens) (P14416 whole entry, looked up): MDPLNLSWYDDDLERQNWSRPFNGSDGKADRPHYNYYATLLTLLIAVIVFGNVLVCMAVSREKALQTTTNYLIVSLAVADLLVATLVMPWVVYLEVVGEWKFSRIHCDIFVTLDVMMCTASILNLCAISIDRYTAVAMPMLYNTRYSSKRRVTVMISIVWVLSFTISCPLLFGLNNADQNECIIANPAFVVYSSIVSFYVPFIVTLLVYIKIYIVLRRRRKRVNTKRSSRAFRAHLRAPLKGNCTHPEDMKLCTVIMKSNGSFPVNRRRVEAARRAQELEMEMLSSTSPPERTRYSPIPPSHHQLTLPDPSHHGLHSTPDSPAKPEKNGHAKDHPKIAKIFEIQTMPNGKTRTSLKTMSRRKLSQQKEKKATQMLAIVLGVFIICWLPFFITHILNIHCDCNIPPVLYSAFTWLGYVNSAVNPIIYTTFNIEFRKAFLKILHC
Sequence of KiSS-1 receptor (Homo sapiens) (Q969F8 whole entry, looked up): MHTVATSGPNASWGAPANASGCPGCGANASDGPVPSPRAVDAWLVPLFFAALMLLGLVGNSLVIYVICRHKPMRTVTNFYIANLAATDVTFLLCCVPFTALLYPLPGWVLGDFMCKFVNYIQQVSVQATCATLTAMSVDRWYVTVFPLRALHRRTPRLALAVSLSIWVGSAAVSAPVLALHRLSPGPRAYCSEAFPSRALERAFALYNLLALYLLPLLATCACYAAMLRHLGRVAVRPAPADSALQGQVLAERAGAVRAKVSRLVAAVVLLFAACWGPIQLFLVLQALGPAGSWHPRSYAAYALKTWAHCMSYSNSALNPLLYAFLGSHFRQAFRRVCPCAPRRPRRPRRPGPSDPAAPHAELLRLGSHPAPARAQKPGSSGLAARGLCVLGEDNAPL
Sequence of Gonadotropin-releasing hormone receptor (Homo sapiens) (P30968 whole entry, looked up): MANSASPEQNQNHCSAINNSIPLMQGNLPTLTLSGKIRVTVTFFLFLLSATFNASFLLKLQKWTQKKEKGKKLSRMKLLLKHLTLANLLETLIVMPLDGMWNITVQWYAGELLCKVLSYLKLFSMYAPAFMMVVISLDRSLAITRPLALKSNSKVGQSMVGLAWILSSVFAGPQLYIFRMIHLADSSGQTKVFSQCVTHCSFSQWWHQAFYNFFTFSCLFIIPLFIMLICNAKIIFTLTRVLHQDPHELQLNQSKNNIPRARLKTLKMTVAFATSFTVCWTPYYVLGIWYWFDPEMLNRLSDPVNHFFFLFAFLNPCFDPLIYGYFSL
Sequence of 5-hydroxytryptamine receptor 2A (Homo sapiens) (P28223 whole entry, looked up): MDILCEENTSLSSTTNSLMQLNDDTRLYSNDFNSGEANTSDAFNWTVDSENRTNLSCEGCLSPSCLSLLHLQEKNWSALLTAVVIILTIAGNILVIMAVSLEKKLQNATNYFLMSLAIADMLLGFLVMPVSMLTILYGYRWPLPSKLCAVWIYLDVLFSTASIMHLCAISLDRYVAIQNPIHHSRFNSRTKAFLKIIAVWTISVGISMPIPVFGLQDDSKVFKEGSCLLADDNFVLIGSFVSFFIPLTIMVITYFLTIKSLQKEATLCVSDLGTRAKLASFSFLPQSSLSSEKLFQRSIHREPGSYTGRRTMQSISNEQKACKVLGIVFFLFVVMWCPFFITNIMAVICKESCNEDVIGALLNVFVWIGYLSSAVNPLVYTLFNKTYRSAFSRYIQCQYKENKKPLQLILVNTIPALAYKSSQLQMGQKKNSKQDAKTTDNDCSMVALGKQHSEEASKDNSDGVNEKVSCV
Sequence of Beta-2 adrenergic receptor (Homo sapiens) (P07550 whole entry, looked up): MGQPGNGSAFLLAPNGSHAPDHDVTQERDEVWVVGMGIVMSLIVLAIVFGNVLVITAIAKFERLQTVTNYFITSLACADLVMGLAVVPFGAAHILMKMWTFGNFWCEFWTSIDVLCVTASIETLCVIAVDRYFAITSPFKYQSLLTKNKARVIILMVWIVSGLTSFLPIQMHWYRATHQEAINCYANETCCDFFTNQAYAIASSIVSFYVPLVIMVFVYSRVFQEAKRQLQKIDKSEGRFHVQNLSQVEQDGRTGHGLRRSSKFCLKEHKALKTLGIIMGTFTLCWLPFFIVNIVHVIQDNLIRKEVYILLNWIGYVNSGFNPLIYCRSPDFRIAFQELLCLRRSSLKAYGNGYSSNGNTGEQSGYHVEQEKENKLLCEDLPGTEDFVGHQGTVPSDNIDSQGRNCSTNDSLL
Sequence of Muscarinic acetylcholine receptor M1 (Homo sapiens) (P11229 whole entry, looked up): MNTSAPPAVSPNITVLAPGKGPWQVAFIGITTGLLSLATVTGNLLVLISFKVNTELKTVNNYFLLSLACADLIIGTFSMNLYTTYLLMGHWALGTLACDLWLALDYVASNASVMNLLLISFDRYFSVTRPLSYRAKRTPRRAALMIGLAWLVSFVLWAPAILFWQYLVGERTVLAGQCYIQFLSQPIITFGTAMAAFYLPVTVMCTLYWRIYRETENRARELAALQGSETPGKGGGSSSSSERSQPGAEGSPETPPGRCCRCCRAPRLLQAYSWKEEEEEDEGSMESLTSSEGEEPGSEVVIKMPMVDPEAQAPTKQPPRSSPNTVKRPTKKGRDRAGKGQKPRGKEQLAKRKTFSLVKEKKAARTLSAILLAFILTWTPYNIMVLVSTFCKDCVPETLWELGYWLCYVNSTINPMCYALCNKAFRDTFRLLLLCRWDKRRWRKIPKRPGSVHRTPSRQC

Cc1cccc(C)c1NC(=O)CN1CCCC1
inactive: Potency [1] | Potency [2] | Potency [3] | outcome [4] | outcome [5] | Potency [6] | Potency [7] | Potency [8] | Potency [9] | Potency [10] | Potency [11] | Potency [12] | Potency [13] | Potency [14] | Potency [15] | Potency [16] | Potency [17] | Potency [18]

CN=C(N)NC(=O)Nc1c(C)cccc1C
inactive: Potency [1] | Potency [2] | Potency [3] | outcome [4] | outcome [5] | Potency [6] | Potency [7] | Potency [8] | Potency [9] | Potency [10] | Potency [11] | Potency [13] | Potency [14] | Potency [15] | Potency [16] | Potency [17] | Potency [19]
active: Potency [12] 6.74 µM

CCOC(=O)[C@H](O)[C@@H](O)C(=O)OCC
inactive: Potency [1] | Potency [2] | Potency [3] | outcome [4] | outcome [5] | Potency [6] | Potency [7] | Potency [8] | Potency [9] | Potency [10] | Potency [11] | Potency [12] | Potency [13] | Potency [14] | Potency [15] | Potency [16] | Potency [17] | Potency [20] | Potency [19] | Potency [18]

O=C1CCCc2c(O)cccc21
active: Potency [13] 0.163 µM
inactive: Potency [1] | Potency [2] | Potency [3] | outcome [4] | outcome [5] | Potency [6] | Potency [7] | Potency [8] | Potency [9] | Potency [10] | Potency [11] | Potency [12] | Potency [14] | Potency [15] | Potency [16] | Potency [17] | Potency [18]

CC[C@@H](N)CO
inactive: Potency [1] | Potency [2] | Potency [3] | outcome [4] | outcome [5] | Potency [6] | Potency [7] | Potency [8] | Potency [9] | Potency [10] | Potency [11] | Potency [12] | Potency [13] | Potency [14] | Potency [15] | Potency [16] | Potency [17] | Potency [19] | Potency [18]

O=C(Oc1ccccc1)c1ccccc1C(=O)Oc1ccccc1
inactive: Potency [1] | Potency [2] | Potency [3] | outcome [4] | outcome [5] | Potency [6] | Potency [7] | Potency [8] | Potency [9] | Potency [10] | Potency [11] | Potency [12] | Potency [13] | Potency [14] | Potency [16] | Potency [17] | Potency [20] | Potency [19] | Potency [18]

O=C(O)CNCC(=O)O
inactive: activity change, negative = cytotoxicity [1] 0.812% [at 8.39 µM] | activity, positive = activation [2] -2.08% [at 8.39 µM] | activity change [3] 0.0589% [at 5.22 µM, stronger effect = higher value] | activation [4] 0.594% [at 6.97 µM] | activation [5] 0.144% [at 5.23 µM] | activation [6] 0.261% [at 5.99 µM] | activation [7] 0.304% [at 5.99 µM] | activity change, negative = cytotoxicity [8] -6.14% [at 5.99 µM] | activity change, negative = cytotoxicity [9] 8.22% [at 5.99 µM] | activity change, negative = cytotoxicity [10] -13% [at 5.99 µM] | activation [11] 0.447% [at 5.99 µM] | activation [12] -1.98% [at 7.02 µM] | activity, negative = inhibition [13] -11.9% [at 5.58 µM] | activation [14] 0.803% [at 6.97 µM] | activation [15] -0.186% [at 8.39 µM] | activity change, negative = inhibition [16] 0.325% [at 8.39 µM] | activity change, negative = inhibition [17] -7.9% [at 8.39 µM] | activation [19] -0.477% [at 8.39 µM] | activity change, negative = inhibition [18] -7.14% [at 8.38 µM]
